Test results reported in PubChem BioAssay AID504408 (Broad Institute, 2011).
About 5,200 (1.7%) of roughly 300,000 compounds were called active. This is one part of a sample in which actives are shown more often than they occur.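 The calls were made as follows: active = mean replicate activation of at least 50% with a set share of replicates each reaching 50%; inconclusive = only one of those two conditions met; inactive = mean below 50% and too few replicates reaching it.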

Experiment: HSF-1 activators, primary screen, NIH3T3-HGL cells, MG132 stress, luminescence, single point (AID 504408);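 also: 0% = median of the neutral control wells and 100% = twice that signal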
Conditions: NIH3T3-HGL HSF-1 luciferase reporter, MG132, 8 h; at 9 µM; stronger effect = higher value; 100% = twice DMSO control signal

activation, inactive:
CCCCn1c(N)c(N(CC(C)C)C(=O)CSc2ccc([N+](=O)[O-])cc2)c(=O)[nH]c1=O -6.98%
COc1ccc(N2CCN(C(=O)c3ccc4c(Cl)c5c(nc4c3)CCCC5)CC2)cc1 -1.04%
CCN(CC(=O)Nc1cc(Cl)ccc1C)C(=O)CN1C(=O)NC2(CCCC2)C1=O -8.94%
CCN(C(=O)COC(=O)c1sccc1C)c1c(N)n(Cc2ccccc2)c(=O)[nH]c1=O -3.51%
CCOc1cc(N2CCOCC2)c(OCC)cc1NC(=O)COc1cccc2cccnc12 -23%
COC(=O)c1ccc(SCc2ccccc2)nc1 18.6%
CC(=O)N1CCN(C(=O)c2cc(-c3ccc(Cl)s3)nc3ccccc23)CC1 18.1%
O=C(CCN1C(=O)c2ccccc2C1=O)Nc1cccc(F)c1 -4.05%
O=C(COc1ccccc1F)Nc1nc(-c2ccccn2)cs1 -13.1%
O=C(CSc1nnc2scc(-c3ccc(F)cc3)n12)NCc1ccco1 -1.83%
O=C(CSC1=NS(=O)(=O)c2cc(F)ccc2N1)Nc1ccccc1F 30%
Cc1sc2ncnc(N3CCC(C(=O)NNC(=O)c4ccc(F)cc4)CC3)c2c1C -17.9%
O=C(Cc1ccccc1)NCc1ccc(F)cc1 20.9%
Cc1ccccc1N1CC(C(=O)Nc2ccc(S(=O)(=O)N3CCCC3)cc2)CC1=O (stereo not drawn) 9.12%
Cc1ccc(C2(C)NC(=O)N(CC(=O)Nc3ccccc3C(=O)N3CCCCC3)C2=O)cc1 (stereo not drawn) 20.7%
COc1ccc(-c2nnc3ccc(SCc4ccccc4)nn23)cc1 16%
CCCCOc1ccc(-c2ncc(C(=O)OCC)c(N)n2)cc1 23.3%
CCOC(=O)c1cccc(NC(=O)CCOc2ccccc2)c1 9.76%
CCCCOc1ccc(CSC(=N)N)cc1[N+](=O)[O-] -29.6%
Oc1ccccc1C1=NN(c2ccccc2)C(c2ccccc2)C1 (stereo not drawn) 0.471%
Cc1ccc(S(=O)(=O)Nc2nc3ccccc3s2)cc1[N+](=O)[O-] 9.23%
COc1ccc(CCNc2cc(N3CCN(C(=O)c4ccccc4OC)CC3)ccc2[N+](=O)[O-])cc1OC 22.3%
NC1=NC(c2ccc([N+](=O)[O-])cc2)N(c2ccc(F)cc2)C(N)=N1 (stereo not drawn) -0.817%
CCOC(=O)N1CCN(C(=O)CSc2nc(=O)n3cccc(C)c3n2)CC1 -0.428%
CC(C)(C)c1ccc(C(=O)NCCn2c(N)c(C#N)c3nc4ccccc4nc32)cc1 27.2%
O=C(Nc1cccc2ncccc12)c1ccc(-c2ccc(Cl)cc2Cl)o1 38.2%
COc1cccc(N2CC(NC(=O)c3ccc4ccccc4c3)CC2=O)c1 (stereo not drawn) -3.4%
O=C1Oc2ccccc2C(=O)/C1=C/c1ccccc1O -36.2%
NC(=O)NC(=O)C(OC(=O)CCNS(=O)(=O)c1ccccc1)c1ccccc1 (stereo not drawn) 18.2%
O=C(c1cc(COc2c(F)cccc2F)on1)N1CCSCC1 13.6%
CCOc1ccc(N=C2SC(C(=O)O)CC(=O)N2C)cc1 (stereo not drawn) -0.001%
COc1ccc(N2CCN(C(=O)COC(=O)c3cccc(S(=O)(=O)Nc4ccccc4OC)c3)CC2)cc1 5.51%
COCCCNC(=O)/C=C/c1ccc(OCc2c(F)cccc2Cl)cc1 0.816%
O=C(OCCOCn1cc(Br)c(=O)[nH]c1=O)c1ccccc1 -0.69%
O=C(Cc1ccc(S(=O)(=O)N2CCOCC2)s1)NCCOc1ccccc1F 3.3%
COc1cc(OC)cc(C(=O)NNC(=O)CNC(=O)c2ccc(Br)o2)c1 12%
Cc1ccc(NC(=O)CSc2nc(=O)n(CCN(C)C)c3c2CCCC3)c(C)c1 -10.7%
Cc1ccc(-c2nc3ccccc3[nH]2)cc1N 36.7%

activation, active:
CCOC(=O)C1=C(CN2CCc3ccccc32)NC(=O)NC1c1ccc(Cl)cc1 (stereo not drawn) 58.6%
COC(=O)c1c(C)oc2ccc(N(C(=O)Oc3ccccc3)S(=O)(=O)c3ccccc3)cc12 74.4%
CCC(=O)Nc1ccc2nn(-c3ccc(F)cc3)nc2c1 63.6%
Cc1nn(-c2ccccc2)c(Cl)c1/C=N/NC(=O)c1nn(C)cc1[N+](=O)[O-] 125%
O=C(Nn1c(SCc2ccc([N+](=O)[O-])cc2)nc2ccccc2c1=O)c1ccc(F)cc1 51.9%
COc1ccc(C2CC(c3cccs3)=NN2c2ccccc2)cc1 (stereo not drawn) 67.4%
CCOC(=O)c1cnc(-c2ccccc2)nc1Oc1ccc(C)cc1 88.3%
Clc1ccc2nc(CSc3ccccc3)cn2c1 70.2%
Cc1ccc(O)c(CNc2nc3ccccc3[nH]2)c1 83.1%
Cc1cc(C)nc(S/C=C/C(=O)c2ccccc2)n1 111%
